Assay outcomes as filed in PubChem BioAssay.
Rv3671c inh – Rv3671c serine protease inhibitors, primary screen, biochemical, fluorescence polarization, M. tuberculosis H37Rv | P9WHR9 | inhibition, % at 5.96 µM | actives 0.048% (n = 320,000); in the data active = inhibition above about 38%;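 also: extracellular domain of Rv3671c used as enzyme; 0% = enzyme with DMSO and 100% = no enzyme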
Target sequence (P9WHR9 whole entry, looked up, the tested form may be a part): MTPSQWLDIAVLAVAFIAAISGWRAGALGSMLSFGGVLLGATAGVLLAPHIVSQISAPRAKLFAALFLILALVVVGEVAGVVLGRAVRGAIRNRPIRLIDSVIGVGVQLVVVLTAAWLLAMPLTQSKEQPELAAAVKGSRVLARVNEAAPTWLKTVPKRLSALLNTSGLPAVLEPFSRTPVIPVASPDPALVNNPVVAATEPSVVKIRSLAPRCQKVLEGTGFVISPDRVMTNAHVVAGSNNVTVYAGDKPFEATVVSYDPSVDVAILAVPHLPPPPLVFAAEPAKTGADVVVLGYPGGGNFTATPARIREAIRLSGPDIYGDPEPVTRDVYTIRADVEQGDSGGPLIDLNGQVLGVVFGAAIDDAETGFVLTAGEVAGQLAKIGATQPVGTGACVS
Mtb bLac sens – beta-lactam sensitization of Mtb H37Rv, H37Rv. M. tuberculosis H37Rv growth with meropenem, percent inhibition. AID 434955, 2010. actives 0.27% (n = 330,000). inhibition, % at 25 µM;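 also: growth measured after seven days incubation then overnight dye step; 0% = bacteria only wells and 100% = bacteria with antibiotic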
RecA splice inh – Mtb RecA intein splicing inhibitors, primary screen, biochemical, fluorescence, HTS; cell-free RecA intein splicing; inhibition, % (concentration not given with the values); actives 0.75% (n = 290,000); Protein RecA (Mycobacterium tuberculosis (strain ATCC 25618 / H37Rv)), P9WHJ3; in the data active = inhibition above about 30%;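 also: 0% = vehicle wells and 100% = reference inhibitor control wells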
FBA Mtb inh – Mtb FBA enzyme inhibitors, primary screen, biochemical, fluorescence, strain H37Rv; inhibition, % at 1 µM; purified M. tuberculosis FBA, fluorescence read-out; actives 2.3% (n = 360,000); Fructose-bisphosphate aldolase (Mycobacterium tuberculosis (strain ATCC 25618 / H37Rv)), …; in the data active = inhibition above about 27%;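 also: 0% = vehicle and 100% = reference inhibitor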
UGM FP inh – M. tuberculosis UGM enzyme inhibitors, primary screen, biochemical, fluorescence polarization, single point; UDP-galactopyranose mutase (Mycobacterium tuberculosis (strain ATCC 25618 / H37Rv)), …; purified UGM, fluorescence polarization probe displacement; inhibition, % at 10 µM; actives 0.06% (n = 320,000); AID 504406, 2011; in the data active = inhibition above about 10%, passing the limit was not always enough
GDH-TPI inh – GDH-TPI coupling enzyme inhibitors, primary screen, artefact control for M. tuberculosis FBA inhibitor project, biochemical, absorbance, full deck; GDH-TPI coupled enzyme counterscreen, NADH absorbance; inhibition, % at 4.8 µM; actives 1.2% (n = 360,000); in the data active = inhibition above about 30%;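 also: 0% = DMSO wells and 100% = wells lacking the enzyme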
GFP chromophore – counter-screen: blocks GFP chromophore formation, dose response, counter-screen, biochemical, fluorescence, homogeneous; shares compounds with RecA splice inh; cell-free GFP chromophore formation; EC50, µM; actives 83% (n = 2,100); AID 434968, 2010
Active calls of the source: *; . = not tested or not shown. Hits are enriched below; roughly 4% of the tested compounds scored in any of these assays. Unless noted, no rule for the calls is given here.

SMILES | Rv3671c inh | Mtb bLac sens | RecA splice inh | FBA Mtb inh | UGM FP inh | GDH-TPI inh | GFP chromophore
CCOC(=O)CNc1nnc(SCC(=O)OCC)[nH]c1=O | -1 | -10 | 41* | 3 | -1 | 9 | 6.3*
Cc1sc(N)nc1-c1ccccc1 | 5 | 85 | 2 | 3 | 0 | 7 | .
Cc1ccc(C(C[N+](=O)[O-])c2c(C)[nH]n(-c3ccccc3)c2=O)cc1 (stereo unspecified) | -67 | 95 | 93* | 1 | 5 | 25 | 7.3*
O=C(O)COc1ccc(/C=C2/SC(=S)N(Cc3ccccc3)C2=O)cc1 | -19 | 0 | 53* | -3 | -5 | 4 | 36*
CC1=NN(Cc2ccccc2)C(=O)C1C(c1ccncc1)C(C#N)C#N (stereo unspecified) | 5 | -2 | 68* | -2 | -2 | 18 | 18*
CC(=O)C1=C(c2ccc(Br)cc2)C(=O)c2ccccc2C1=O | -23 | 98 | 58* | 0 | 2 | 13 | 3.1*
CCc1ccccc1NC(=O)CN(C)C(=O)c1cccc(S(=O)(=O)N2CCCCCC2)c1 | 2 | -1 | . | -2 | 1 | -8 | .
CCOc1ccc(CNC(=O)CCC(=O)n2ncc3ccc(Cl)cc32)cc1 | 3 | -4 | -1 | 1 | -1 | -5 | .
N#CC1(C#N)CC(C=O)=C(N)C1(C#N)CC(=O)C12CC3CC(CC(C3)C1)C2 (stereo unspecified) | -15 | -6 | 41* | -4 | 1 | 14 | 19*
Cc1ccc(NC(=O)CSc2nnc(C3CC3)n2C)cc1S(=O)(=O)N1CCCCC1 | 3 | -2 | . | 8 | 1 | 1 | .
Cc1ccc(/C=N/NC(=O)c2cccnc2)o1 | 3 | -5 | -3 | -1 | 0 | 17 | .
CCOc1ccc(S(=O)(=O)N(CC)CC(=O)NCc2ccncc2)cc1 | 5 | 6 | 1 | 2 | -1 | 0 | .
Cc1ccc2nc(/C(C#N)=C\c3ccc([N+](=O)[O-])o3)[nH]c2c1 | -16 | 100 | 34* | -5 | 1 | 8 | 8.4*
Cc1c2ccccc2nc2c(F)c(N(C)C)c(F)c(F)c12 | -18 | -3 | -26 | 0 | 0 | 3 | .
Cc1cc(-c2[nH]nc3c2C(c2ccc(Cl)cc2)C(C#N)=C(N)O3)c(C)s1 (stereo unspecified) | 0 | 5 | 77* | 0 | 0 | 9 | 23*
COc1ccc(CCNc2oc(Cc3cccc4ccccc34)nc2C#N)cc1OC | -9 | 48 | 17 | 1 | -1 | 4 | .
CCOC(=O)c1cnc(-n2[nH]c(C)c(Cc3ccccc3)c2=O)[nH]c1=O | 5 | 3 | 33* | 1 | 1 | 7 | 34*
O=C(CCl)Nc1cccc(S(=O)(=O)N2CCCCCC2)c1 | -8 | 99 | 44* | -1 | 2 | 8 | 33*
C=CCn1c(=N)c(C(=O)OCC)cc2c(=O)n3cccc(C)c3nc21 | 1 | 3 | . | . | 0 | . | .
O=c1[nH]c(/C=C/c2cccnc2)c([N+](=O)[O-])c(=O)[nH]1 | 0 | 1 | 41* | 3 | 0 | 17 | >38
CCOC(=O)C(C(=O)OCC)c1cc(Br)c2noc3c2c1C(=O)c1ccccc1-3 | -1 | 100 | 82* | 4 | 0 | 2 | 3.3*
CCOC(=O)C1CCCN(C(=O)CCc2nc3sc4c(c3c(=O)[nH]2)CCCC4)C1 (stereo unspecified) | 3 | 0 | . | -2 | -2 | -8 | .
COc1cccc(/C=C2\SC(=S)N(CCCC(=O)N3CCCC3)C2=O)c1 | -3 | 71 | 33* | 0 | 0 | 23 | >38
O=C(CCl)Nc1c(C(=O)Nc2ccc3c(c2)OCCO3)oc2ccccc12 | -4 | 94 | 31* | -2 | 3 | 12 | 3.6*
